Tests used:
Assay in all cases: protein-binding microarray (PBM); PBM: ~300 nM protein, 6 mM HEPES pH 7.8, 80 mM KCl, 0.5 mM EDTA, 0.5 mM EGTA, 6% glycerol, 35 ng/ul poly-dIdC, 1% milk, 1 h, room temperature; Ap Aiptasia and Nv Nematostella (sea anemones) / Co Capsaspora / Aq Amphimedon (sponge) / Dm Drosophila / Hu human; RHD is the Rel homology domain; high values mean tight binding
Settings in all cases: dsDNA, one strand shown
GST-Ap-NF-kB RHD = target: T1, GST-Ap-NF-kB RHD (Exaiptasia pallida (Aiptasia), UniProt A0A913YAJ5 2-422)
T1 sequence: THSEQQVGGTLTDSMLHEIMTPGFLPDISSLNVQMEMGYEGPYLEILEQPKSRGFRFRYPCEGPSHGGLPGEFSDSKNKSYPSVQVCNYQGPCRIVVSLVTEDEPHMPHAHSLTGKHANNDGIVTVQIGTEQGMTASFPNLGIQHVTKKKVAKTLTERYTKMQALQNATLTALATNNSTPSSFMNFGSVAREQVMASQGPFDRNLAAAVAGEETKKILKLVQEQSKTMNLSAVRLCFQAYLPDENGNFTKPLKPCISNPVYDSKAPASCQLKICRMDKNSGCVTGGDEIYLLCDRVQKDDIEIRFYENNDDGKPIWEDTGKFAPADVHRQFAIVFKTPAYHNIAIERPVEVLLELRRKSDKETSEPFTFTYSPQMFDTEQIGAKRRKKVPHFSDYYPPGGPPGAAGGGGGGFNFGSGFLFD

[1] = target: T2, GST-Nv-NF-kB (Cys allele) (Nematostella vectensis, UniProt E5G601 2-411)
T2 sequence: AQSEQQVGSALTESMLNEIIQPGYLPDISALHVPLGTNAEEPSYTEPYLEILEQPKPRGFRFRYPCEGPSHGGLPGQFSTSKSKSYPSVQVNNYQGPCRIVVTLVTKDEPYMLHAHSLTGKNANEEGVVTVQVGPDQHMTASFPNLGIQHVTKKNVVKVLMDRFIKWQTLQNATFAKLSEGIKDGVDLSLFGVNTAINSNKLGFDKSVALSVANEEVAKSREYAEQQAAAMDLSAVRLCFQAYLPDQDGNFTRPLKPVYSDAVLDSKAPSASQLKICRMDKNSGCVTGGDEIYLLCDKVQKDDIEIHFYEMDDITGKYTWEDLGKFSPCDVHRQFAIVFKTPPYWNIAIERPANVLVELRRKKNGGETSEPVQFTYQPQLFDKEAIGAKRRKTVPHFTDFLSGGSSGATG

GST-Co-NF-kB = target: T3, GST-Co-NF-kB (Capsaspora owczarzaki, UniProt F1ARL5 200-546)
T3 sequence: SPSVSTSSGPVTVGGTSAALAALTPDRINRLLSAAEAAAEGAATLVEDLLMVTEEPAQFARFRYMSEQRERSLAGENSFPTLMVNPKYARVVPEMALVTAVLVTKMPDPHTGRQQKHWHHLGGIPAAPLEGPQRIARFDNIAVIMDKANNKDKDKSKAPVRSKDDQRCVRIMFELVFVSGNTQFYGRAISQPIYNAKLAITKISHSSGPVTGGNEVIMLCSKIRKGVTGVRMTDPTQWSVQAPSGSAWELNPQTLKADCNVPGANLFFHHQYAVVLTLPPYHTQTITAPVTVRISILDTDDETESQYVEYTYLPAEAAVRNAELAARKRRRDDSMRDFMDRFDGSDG

GST-Dm-Relish = target: T4, GST-Dm-Relish (Drosophila melanogaster, UniProt Q94527 99-473)
T4 sequence: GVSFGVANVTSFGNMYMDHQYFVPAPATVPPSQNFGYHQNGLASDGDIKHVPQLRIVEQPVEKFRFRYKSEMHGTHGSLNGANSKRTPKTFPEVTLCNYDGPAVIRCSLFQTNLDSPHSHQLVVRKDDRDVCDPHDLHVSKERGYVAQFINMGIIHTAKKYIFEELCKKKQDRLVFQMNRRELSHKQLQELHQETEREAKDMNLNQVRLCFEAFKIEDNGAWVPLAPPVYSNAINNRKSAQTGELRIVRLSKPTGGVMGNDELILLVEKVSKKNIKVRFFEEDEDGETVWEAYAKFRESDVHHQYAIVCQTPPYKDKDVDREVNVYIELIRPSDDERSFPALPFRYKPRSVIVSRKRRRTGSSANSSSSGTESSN

GST-Aq-NF-kB = target: T5, GST-Aq-NF-kB (Amphimedon queenslandica, UniProt A9Y5G7 2-389)
T5 sequence: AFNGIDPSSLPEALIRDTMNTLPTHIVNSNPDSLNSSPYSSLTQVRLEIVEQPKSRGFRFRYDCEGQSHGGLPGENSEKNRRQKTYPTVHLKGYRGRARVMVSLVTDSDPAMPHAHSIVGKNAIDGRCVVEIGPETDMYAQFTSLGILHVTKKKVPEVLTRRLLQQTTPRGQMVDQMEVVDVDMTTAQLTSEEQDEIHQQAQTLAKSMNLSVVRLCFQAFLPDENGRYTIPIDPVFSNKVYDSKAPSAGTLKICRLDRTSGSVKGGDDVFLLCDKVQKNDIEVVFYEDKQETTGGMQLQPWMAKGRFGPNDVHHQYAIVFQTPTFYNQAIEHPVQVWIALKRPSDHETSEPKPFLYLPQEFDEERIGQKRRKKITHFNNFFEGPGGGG

GST-Hu-p50 = GST-Hu-p50 (Homo sapiens, UniProt P19838 7-356)
Chain of GST-Hu-p50 (P19838 7-356): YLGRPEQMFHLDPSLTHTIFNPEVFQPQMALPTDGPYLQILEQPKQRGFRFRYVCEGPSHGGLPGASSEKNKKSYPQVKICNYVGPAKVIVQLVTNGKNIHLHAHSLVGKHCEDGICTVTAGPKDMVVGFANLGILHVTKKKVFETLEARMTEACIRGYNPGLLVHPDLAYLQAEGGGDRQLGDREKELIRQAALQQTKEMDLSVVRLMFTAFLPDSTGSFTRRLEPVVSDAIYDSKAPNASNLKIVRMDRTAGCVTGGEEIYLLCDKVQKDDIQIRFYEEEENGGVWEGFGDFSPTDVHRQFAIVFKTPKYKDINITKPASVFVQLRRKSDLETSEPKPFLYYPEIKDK

Row | Sequence | binding signal (GST-Ap-NF-kB RHD) [z-score] | binding signal [1] [z-score] | binding signal (GST-Co-NF-kB) [z-score] | binding signal (GST-Dm-Relish) [z-score] | binding signal (GST-Aq-NF-kB) [z-score] | binding signal (GST-Hu-p50) [z-score]
1 | CCGATTAACATCAAACCTTCCCCTGATGTTAATCGGGTCTTGATTCGCTTGACGCTGCTG | 4.68 | 5.62 | 6.54 | 3.12 | 4.92 | 4.13
2 | CCGATTAACATCAATCCACCCCCTGATGTTAATCGGGTCTTGATTCGCTTGACGCTGCTG | 3.95 | 3.33 | 4.65 | 2.99 | 3.63 | 4.45
3 | CCGATTAACATCAGAAATTACCCTGATGTTAATCGGGTCTTGATTCGCTTGACGCTGCTG | 3.88 | 6.24 | 2.87 | 4.39 | 5.95 | 4.72
4 | CCGATTAACATCAGAAATACCCATGATGTTAATCGGGTCTTGATTCGCTTGACGCTGCTG | 4.24 | 5.32 | 1.74 | 3 | 4.73 | 5.12
5 | CCGATTAACATCAAGGGGGGAACTGATGTTAATCGGGTCTTGATTCGCTTGACGCTGCTG | 6.46 | 5.69 | 7.52 | 3.7 | 5.19 | 5.52
6 | CCGATTAACATCAGAATACCCCCTGATGTTAATCGGGTCTTGATTCGCTTGACGCTGCTG | 7.89 | 5.69 | 4.84 | 5.26 | 5.57 | 5.27
7 | CCGATTAACATCAGGGATTTTTATGATGTTAATCGGGTCTTGATTCGCTTGACGCTGCTG | 5.66 | 6.48 | 1.77 | 7.93 | 6.66 | 5.31
8 | CCGATTAACATCAAGGGGGGTTATGATGTTAATCGGGTCTTGATTCGCTTGACGCTGCTG | 5.81 | 4.63 | 3.05 | 7.12 | 5.77 | 5.59
9 | CCGATTAACATCAGAACCCCCCCTGATGTTAATCGGGTCTTGATTCGCTTGACGCTGCTG | 7.14 | 4.85 | 4.1 | 7.49 | 5.36 | 5.28
10 | CCGATTAACATCAGAAAGTTCCCTGATGTTAATCGGGTCTTGATTCGCTTGACGCTGCTG | 4.17 | 4.74 | 3.54 | 6.32 | 5.8 | 4.18
11 | CCGATTAACATCAGGGGACTTCATGATGTTAATCGGGTCTTGATTCGCTTGACGCTGCTG | 6.7 | 5.76 | 2.35 | 6.09 | 5.48 | 5.72
12 | CCGATTAACATCAAAATGCCCCCTGATGTTAATCGGGTCTTGATTCGCTTGACGCTGCTG | 5.68 | 5.66 | 4.18 | 5.29 | 6.11 | 5.37

From PMC5700166
